Reference: the supplement of paper PMC10849652
Of roughly 7,900 targets only a part is listed; those with a hit were picked by preference. About 0.6% of all pairs of compound and target were hits. Unmarked numbers belong to inactive results.

Legend:
Assay in all cases: log2 fold change, soluble protein after heating vs DMSO (PISA); higher = thermal stabilisation; K562 cells, 10 uM, 30 min; active = over 0.2 and 3.5 SD of the protein, either way, in both replicates (recomputed)
[1] = compound: CC1=C(C=C(C=C1)NC(=O)C2=CC(=CC=C2)C(C)(C)C#N)NC3=CC4=C(C=C3)N=CN(C4=O)C
In short: (§1)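 K562 cells at 2×10^6 cells/mL were exposed to 10 μM compound for 30 min, then aliquots were heated for 3 min across 48°C-58°C, pooled, and extracted in PBS containing 0.5% NP-40 at 4°C. The supernatant after 21,000xg for 90 min was taken as soluble protein and measured by TMTpro 16plex LC-MS/MS with channel sums equalised. Thermal stability is reported relative to control samples, with values from duplicates. Fold changes are given on a log2 scale.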

[2] = compound: CC1=C(C=C(C=C1)NC(=O)C2=CC(=CC=C2)N(C)C)NC(=O)C3=CC=C(C=C3)O
In short: as §1

[3] = compound: CC1=CC=C(C=C1)SC2=C3C=C(SC3=CN=C2)C(=O)N
In short: as §1

[4] = compound: CC1=NC(=CC=C1)C2=C(N=C(N2)C(C)(C)C)C3=CC4=NC=CN=C4C=C3
In short: as §1

Nexturastat A = compound: CCCCN(Cc1ccc(C(=O)NO)cc1)C(=O)Nc1ccccc1 [Nexturastat A]
In short: as §1

vemurafenib = compound: CCCS(=O)(=O)Nc1ccc(F)c(C(=O)c2c[nH]c3ncc(-c4ccc(Cl)cc4)cc23)c1F [vemurafenib]
In short: as §1

[5] = compound: CCCS(=O)(=O)Nc1ccc(F)c(C(=O)c2c[nH]c3ncc(Cl)cc23)c1F
In short: as §1

[6] = compound: CCCc1cc(C)[nH]c(=O)c1CNC(=O)c1cc(-c2ccnc(N3CCN(C)CC3)c2)cc2c1cnn2C(C)C
In short: as §1

givinostat = compound: CCN(CC)Cc1ccc2cc(COC(=O)Nc3ccc(C(=O)NO)cc3)ccc2c1 [givinostat]
In short: as §1

barasertib = compound: CCN(CCCOc1ccc2c(Nc3cc(CC(=O)Nc4cccc(F)c4)[nH]n3)ncnc2c1)CCOP(=O)(O)O [barasertib]
In short: as §1

UniProt Q86VS8, sequence (Q86VS8 whole entry, looked up): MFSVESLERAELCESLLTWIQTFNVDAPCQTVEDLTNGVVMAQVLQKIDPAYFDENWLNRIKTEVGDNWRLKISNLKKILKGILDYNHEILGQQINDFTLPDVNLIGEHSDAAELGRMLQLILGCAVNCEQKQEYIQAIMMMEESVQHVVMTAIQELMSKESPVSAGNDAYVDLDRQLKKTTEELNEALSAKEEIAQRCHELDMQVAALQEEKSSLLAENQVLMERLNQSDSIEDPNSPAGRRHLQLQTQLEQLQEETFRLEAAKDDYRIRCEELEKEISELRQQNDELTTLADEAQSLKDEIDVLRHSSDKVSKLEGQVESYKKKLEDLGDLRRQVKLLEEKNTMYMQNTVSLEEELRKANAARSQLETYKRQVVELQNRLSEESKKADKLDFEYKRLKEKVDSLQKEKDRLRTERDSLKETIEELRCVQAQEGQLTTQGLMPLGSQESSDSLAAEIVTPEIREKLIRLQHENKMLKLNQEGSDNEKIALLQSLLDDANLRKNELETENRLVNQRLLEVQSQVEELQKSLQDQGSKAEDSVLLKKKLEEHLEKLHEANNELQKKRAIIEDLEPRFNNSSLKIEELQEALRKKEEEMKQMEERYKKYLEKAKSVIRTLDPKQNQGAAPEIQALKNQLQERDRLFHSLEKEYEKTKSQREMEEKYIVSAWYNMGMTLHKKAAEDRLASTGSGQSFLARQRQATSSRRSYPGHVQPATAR
UniProt P63218, sequence (P63218 whole entry, looked up): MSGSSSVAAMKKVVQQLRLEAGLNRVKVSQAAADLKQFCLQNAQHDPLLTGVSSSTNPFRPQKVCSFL
UniProt P29084, sequence (P29084 whole entry, looked up): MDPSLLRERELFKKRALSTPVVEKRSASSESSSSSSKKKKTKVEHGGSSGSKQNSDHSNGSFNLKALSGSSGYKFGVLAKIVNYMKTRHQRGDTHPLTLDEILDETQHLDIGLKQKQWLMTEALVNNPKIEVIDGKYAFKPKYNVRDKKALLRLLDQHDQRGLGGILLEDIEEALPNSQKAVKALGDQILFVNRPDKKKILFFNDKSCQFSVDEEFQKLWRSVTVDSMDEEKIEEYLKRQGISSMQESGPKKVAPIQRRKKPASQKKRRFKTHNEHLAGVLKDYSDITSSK
UniProt Q9H0R8, sequence (Q9H0R8 whole entry, looked up): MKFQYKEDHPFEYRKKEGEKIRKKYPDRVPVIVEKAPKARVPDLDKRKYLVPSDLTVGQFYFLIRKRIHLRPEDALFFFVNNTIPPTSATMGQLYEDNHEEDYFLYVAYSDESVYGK
UniProt P23327, sequence (P23327 whole entry, looked up): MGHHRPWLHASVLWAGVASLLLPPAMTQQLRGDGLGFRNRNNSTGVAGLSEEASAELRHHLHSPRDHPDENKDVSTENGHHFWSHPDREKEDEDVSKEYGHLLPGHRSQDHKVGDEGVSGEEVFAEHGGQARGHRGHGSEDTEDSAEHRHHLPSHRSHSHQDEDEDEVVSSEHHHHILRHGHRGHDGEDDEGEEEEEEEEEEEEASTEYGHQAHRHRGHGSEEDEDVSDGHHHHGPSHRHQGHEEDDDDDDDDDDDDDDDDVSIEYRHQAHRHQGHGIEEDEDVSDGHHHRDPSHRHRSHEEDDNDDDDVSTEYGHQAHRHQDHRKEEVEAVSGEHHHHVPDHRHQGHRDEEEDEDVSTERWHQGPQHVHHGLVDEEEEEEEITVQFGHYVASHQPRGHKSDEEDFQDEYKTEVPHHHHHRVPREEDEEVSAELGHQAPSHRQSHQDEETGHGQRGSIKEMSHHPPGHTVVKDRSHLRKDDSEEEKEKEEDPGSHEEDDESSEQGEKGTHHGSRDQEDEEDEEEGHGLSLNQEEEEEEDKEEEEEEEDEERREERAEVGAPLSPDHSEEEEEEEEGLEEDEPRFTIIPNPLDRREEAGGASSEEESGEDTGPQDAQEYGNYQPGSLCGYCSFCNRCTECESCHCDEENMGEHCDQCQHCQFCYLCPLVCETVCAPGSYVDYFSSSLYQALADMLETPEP
UniProt Q9Y680, sequence (Q9Y680 whole entry, looked up): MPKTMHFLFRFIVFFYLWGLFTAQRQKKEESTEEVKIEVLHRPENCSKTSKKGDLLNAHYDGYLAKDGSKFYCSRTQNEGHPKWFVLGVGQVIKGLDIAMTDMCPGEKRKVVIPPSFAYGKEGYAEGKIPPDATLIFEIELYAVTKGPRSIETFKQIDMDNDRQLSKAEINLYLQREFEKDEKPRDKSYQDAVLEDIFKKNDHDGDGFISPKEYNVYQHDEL
UniProt O43524, sequence (O43524 whole entry, looked up): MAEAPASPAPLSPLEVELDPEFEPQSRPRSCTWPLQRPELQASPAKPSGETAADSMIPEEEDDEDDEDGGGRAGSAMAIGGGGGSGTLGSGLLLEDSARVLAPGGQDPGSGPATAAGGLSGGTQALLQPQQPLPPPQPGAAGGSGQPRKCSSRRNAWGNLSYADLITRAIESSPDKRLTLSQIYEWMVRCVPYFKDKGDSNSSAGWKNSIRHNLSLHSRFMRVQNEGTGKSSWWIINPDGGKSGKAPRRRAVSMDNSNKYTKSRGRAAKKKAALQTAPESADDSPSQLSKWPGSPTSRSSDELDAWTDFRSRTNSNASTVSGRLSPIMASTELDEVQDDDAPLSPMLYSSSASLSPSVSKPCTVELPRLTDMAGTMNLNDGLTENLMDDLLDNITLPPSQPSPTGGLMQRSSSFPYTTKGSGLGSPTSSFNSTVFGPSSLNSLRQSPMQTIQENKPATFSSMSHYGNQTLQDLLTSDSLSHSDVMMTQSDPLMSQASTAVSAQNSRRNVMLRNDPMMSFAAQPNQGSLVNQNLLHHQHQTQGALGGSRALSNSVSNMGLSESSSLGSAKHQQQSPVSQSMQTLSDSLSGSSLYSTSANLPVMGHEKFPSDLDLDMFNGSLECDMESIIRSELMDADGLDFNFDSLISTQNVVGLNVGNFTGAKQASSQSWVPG
UniProt O14526, sequence (O14526 whole entry, looked up): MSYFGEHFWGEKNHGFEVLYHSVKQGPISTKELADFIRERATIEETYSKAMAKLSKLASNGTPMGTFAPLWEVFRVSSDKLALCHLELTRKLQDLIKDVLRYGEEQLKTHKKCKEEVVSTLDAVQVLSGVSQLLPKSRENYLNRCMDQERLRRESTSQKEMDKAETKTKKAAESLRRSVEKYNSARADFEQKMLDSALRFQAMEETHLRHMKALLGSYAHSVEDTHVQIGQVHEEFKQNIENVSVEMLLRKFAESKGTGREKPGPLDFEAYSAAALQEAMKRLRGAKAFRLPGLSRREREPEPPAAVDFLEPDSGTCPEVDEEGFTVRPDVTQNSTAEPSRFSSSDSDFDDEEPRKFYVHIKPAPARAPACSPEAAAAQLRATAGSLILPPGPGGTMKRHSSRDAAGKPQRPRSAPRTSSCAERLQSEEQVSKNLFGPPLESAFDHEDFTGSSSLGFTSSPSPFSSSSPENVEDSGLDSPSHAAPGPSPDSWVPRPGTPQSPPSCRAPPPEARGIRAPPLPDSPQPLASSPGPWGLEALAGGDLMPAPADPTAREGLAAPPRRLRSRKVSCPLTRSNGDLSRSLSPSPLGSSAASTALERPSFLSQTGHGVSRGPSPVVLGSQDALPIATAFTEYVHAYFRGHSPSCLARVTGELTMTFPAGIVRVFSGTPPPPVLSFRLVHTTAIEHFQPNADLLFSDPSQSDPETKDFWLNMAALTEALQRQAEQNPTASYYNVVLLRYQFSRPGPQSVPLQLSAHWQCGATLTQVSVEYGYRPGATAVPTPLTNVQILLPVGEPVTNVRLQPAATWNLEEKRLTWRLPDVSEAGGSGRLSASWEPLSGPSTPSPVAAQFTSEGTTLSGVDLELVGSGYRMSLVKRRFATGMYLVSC
UniProt Q658Y4, sequence (Q658Y4 whole entry, looked up): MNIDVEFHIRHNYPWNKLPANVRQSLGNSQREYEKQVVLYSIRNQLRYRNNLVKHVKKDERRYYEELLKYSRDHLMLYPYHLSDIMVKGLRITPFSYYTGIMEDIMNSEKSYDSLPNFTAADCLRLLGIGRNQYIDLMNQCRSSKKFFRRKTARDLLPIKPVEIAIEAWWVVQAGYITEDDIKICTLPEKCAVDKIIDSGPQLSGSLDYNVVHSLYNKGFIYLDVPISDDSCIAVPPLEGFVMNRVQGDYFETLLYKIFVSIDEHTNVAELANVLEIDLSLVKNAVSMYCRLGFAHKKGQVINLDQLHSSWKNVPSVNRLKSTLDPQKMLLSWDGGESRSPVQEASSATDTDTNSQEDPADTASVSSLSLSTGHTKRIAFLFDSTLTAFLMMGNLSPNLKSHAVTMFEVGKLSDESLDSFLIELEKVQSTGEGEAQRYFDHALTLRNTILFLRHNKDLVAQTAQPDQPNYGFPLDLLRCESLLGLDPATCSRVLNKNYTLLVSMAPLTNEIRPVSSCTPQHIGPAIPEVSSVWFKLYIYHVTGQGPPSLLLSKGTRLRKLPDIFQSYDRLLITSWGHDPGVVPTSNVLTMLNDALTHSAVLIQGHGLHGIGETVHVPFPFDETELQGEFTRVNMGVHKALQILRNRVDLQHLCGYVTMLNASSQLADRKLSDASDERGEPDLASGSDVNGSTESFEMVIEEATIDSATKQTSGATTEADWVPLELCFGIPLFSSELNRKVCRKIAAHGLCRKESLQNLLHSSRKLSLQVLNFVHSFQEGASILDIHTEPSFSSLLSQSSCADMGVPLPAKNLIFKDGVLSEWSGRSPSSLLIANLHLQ
UniProt Q16774, sequence (Q16774 whole entry, looked up): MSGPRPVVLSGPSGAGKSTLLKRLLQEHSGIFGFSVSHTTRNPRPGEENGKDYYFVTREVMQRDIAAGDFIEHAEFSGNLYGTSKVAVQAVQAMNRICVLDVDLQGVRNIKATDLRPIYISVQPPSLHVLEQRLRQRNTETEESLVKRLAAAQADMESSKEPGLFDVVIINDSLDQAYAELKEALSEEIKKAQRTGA
UniProt P01112, sequence (P01112 whole entry, looked up): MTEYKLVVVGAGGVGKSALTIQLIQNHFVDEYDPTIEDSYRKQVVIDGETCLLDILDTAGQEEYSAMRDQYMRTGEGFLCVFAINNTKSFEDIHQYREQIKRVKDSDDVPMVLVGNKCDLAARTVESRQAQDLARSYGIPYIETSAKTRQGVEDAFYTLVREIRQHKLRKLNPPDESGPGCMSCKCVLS

Target | log2 fold change [1] | log2 fold change [2] | log2 fold change [3] | log2 fold change [4] | log2 fold change (Nexturastat A) | log2 fold change (vemurafenib) | log2 fold change [5] | log2 fold change [6] | log2 fold change (givinostat) | log2 fold change (barasertib)
HRC (UniProt P23327) | -0.199 | 0.031 | 0.008 | 0.005 | 0.041 | -0.044 | -0.097 | -0.025 | -0.059 | 0.021
GAB2 (UniProt Q9UQC2) | -0.053 | -0.21 | 0.022 | 0.077 | 0.075 | -0.071 | -0.349 | 0.099 | 0.101 | –
FCHO1 (UniProt O14526) | 0.103 | -0.023 | 0.004 | -0.016 | 0.053 | 0.254 | 0.037 | -0.003 | 0.073 | –
GABARAPL1 isoform 2 (UniProt Q9H0R8) | -0.008 | 0.003 | 0.006 | 0.002 | -0.013 | -0.016 | -0.025 | -0.007 | 0.044 | 0.021
GSK3B isoform 2 (UniProt P49841) | 0.015 | -0.022 | 0.044 | 0.034 | 0.003 | -0.008 | -0.018 | -0.066 | -0.07 | -0.017
FCF1 (UniProt Q9Y324) | 0.017 | -0.011 | -0.114 | -0.187 | 0.271 | -0.139 | -0.167 | 0.324 | – | –
GLYR1 (UniProt Q49A26) | 0.039 | 0.032 | -0.125 | -0.06 | 0.375 (active) | 0.054 | 0.009 | 0.085 | 0.091 | 0.136
GLB1 (UniProt P16278) | -0.051 | -0.026 | -0.033 | -0.038 | 0.086 | -0.017 | -0.007 | 0.003 | 0.002 | -0.027
HIP1R (UniProt O75146) | -0.028 | -0.053 | 0.003 | -0.002 | -0.047 | -0.026 | 0.036 | -0.006 | 0.059 | 0.041
GNS (UniProt P15586) | -0.021 | 0.112 | 0.044 | 0.026 | -0.03 | 0.023 | -0.005 | 0.003 | 0.011 | -0.004
FANCD2 isoform 1 (UniProt Q9BXW9) | 0.003 | -0.007 | 0.027 | -0.035 | -0.09 | 0.033 | 0.099 | -0.031 | 0.017 | 0.043
HOOK3 (UniProt Q86VS8) | -0.024 | -0.023 | -0.014 | -0.039 | 0.034 | -0.014 | -0.001 | -0.026 | 0.091 | 0.008
GTF2B (UniProt Q00403) | -0.018 | -0.092 | 0.097 | 0.097 | -0.031 | 0.104 | 0.167 | 0.017 | 0.058 | 0.044
FYB1 isoform 3 (UniProt O15117) | 0.073 | 0.063 | 0.093 | 0.051 | 0.011 | -0.009 | 0.169 | -0.03 | 0.066 | 0.052
FOXO3 (UniProt O43524) | 0.247 | -0.039 | 0.037 | 0.119 | 0.024 | -0.023 | 0.017 | -0.159 | 0.012 | –
GALNT4 (UniProt Q8N4A0) | 0.008 | 0.017 | -0.029 | 0.013 | -0.049 | -0.037 | -0.001 | -0.01 | 0.005 | 0.011
GTF2E2 (UniProt P29084) | 0.045 | -0.068 | -0.01 | 0.02 | 0.082 | 0.057 | -0.039 | 0.055 | 0.059 | 0.035
FAM91A1 (UniProt Q658Y4) | 0.035 | 0.034 | -0.036 | -0.048 | 0.286 (active) | -0.055 | 0.051 | 0.07 | 0.024 | 0.06
HIKESHI (UniProt Q53FT3) | -0.138 | -0.051 | 0.003 | -0.011 | -0.037 | 0.027 | 0.003 | -0.033 | -0.008 | 0.011
FKBP7 (UniProt Q9Y680) | -0.052 | 0.001 | -0.034 | -0.074 | 0.002 | -0.031 | -0.097 | -0.025 | 0.002 | 0.044
GUK1 isoform 2 (UniProt Q16774) | 0.173 | -0.062 | -0.018 | 0.093 | -0.065 | 0.118 | -0.002 | 0.026 | 0.072 | -0.018
GSTO1 (UniProt P78417) | -0.031 | 0.002 | 0.03 | 0.03 | -0.121 | 0.02 | 0.017 | 0.15 | -0.043 | 0.016
FECH isoform 2 (UniProt P22830) | 0.45 | 0.162 | -0.16 | -0.006 | -0.123 | 0.022 | -0.167 | 0.367 | -0.238 | -0.049
GOLPH3 (UniProt Q9H4A6) | 0.074 | -0.031 | -0.017 | 0.022 | -0.017 | 0.015 | 0.058 | -0.011 | -0.007 | 0.023
GAK (UniProt O14976) | 0.214 | 0.038 | -0.337 | -0.14 | 0.452 | -0.06 | 0.114 | 0.17 | 0.64 | –
HRAS (UniProt P01112) | -0.042 | -0.065 | -0.031 | 0.096 | 0.147 | 0.064 | -0.083 | 0.089 | -0.065 | 0.063
FNTA (UniProt P49354) | -0.035 | -0.009 | 0.048 | -0.011 | -0.063 | -0.045 | -0.047 | 0.007 | -0.052 | 0.007
GNG5 (UniProt P63218) | 0.147 | -0.17 | -0.02 | 0.074 | 0.068 | 0.038 | 0.004 | 0.022 | -0.063 | -0.064
FERMT3 (UniProt Q86UX7) | 0.019 | -0.024 | 0.037 | 0.054 | -0.013 | 0.036 | 0.083 | 0.03 | 0.048 | 0.019
GMEB2 (UniProt Q9UKD1) | 0.038 | -0.033 | 0.041 | -0.066 | 0.09 | 0.012 | 0.041 | -0.088 | 0.087 | 0.029
